Reference: PubChem BioAssay (EPA / NIEHS)
Calls of active or inactive are those of the source. How the source made its calls: active means hit-call score of the fitted dose curve at least 0.9, where 1 is the maximum; inactive means score below 0.9.

The compounds below were run on C-C motif chemokine 2 (Homo sapiens) (UniProt P13500) (assay: BSK_KF3CT_MCP1: BioMAP Diversity Plus: KF3CT Assay for Monocyte Chemoattractant Protein 1 (MCP1/CCL2) Biomarker Activity (AID 2283073)). Details: primary human keratinocytes with fibroblasts; actives raise or lower the signal.
How it was run: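 ELISA readout of MCP-1 after 24 h chemical dosing of a human skin primary co-culture of keratinocytes and foreskin fibroblasts. Activity was fitted in both directions against DMSO.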
For c1ccc2occc2c1, the outcome was “inactive”.
In the case of C#CC(O)C(CC)CCCC (stereo not given), the outcome is reported as “inactive”.
With NC=O the outcome was “inactive”.
COC(=O)CCC(=O)OC was tested, and the outcome was “inactive”.
In the case of CCC(C)N(C)C(=O)c1cc2ccccc2c(-c2ccccc2Cl)n1 (stereo not given), the outcome is reported as “inactive”.
CCN(CC)CCOc1ccc(C(=C(Cl)c2ccccc2)c2ccccc2)cc1 was tested, and the AC50 was 14.3 µM (active).
For O=Cc1ccccc1C=O, the outcome was “inactive”.
CCCC[C@H]1CN(CC2CCOCC2)C(=O)OC12CCN(C1(C)CCN(C(=O)c3c(C)ncnc3C)CC1)CC2 was tested, and the outcome was “inactive”.
For CCCCCCC(CCCCCCCCCCC(=O)OCC(COC(C)=O)OC(C)=O)OC(C)=O (stereo not given), the outcome was “inactive”.
For O=C1c2c(O)cccc2Cc2cccc(O)c21, the AC50 was 20 µM (active).
In the case of CC(C)(O)c1ccc(CNC(=O)c2cccnc2Oc2ccc(F)cc2)cc1, the outcome is reported as “inactive”.
In the case of Cn1cnc2c1c(=O)[nH]c(=O)n2C, the outcome is reported as “inactive”.
Oc1ccccc1O was tested, and the AC50 was 1.14 µM (active).
With CCCCCCCCCC[N+](C)(C)[O-] the outcome was “inactive”.
For O=C(N[C@@H](c1ccccc1)[C@@H]1CCCCN1)c1cccc(C(F)(F)F)c1Cl, the outcome was “inactive”.
With O=C1OC(c2ccc(O)cc2)(c2ccc(O)cc2)c2ccccc21 the outcome was “inactive”.
In the case of CC1=C(C)S(=O)(=O)CCS1(=O)=O, the outcome is reported as “inactive”.
In the case of O=C(Oc1ccccc1)c1cccc(C(=O)Oc2ccccc2)c1, the outcome is reported as “inactive”.
With CC(C)c1cccc(C(C)C)c1NC(=O)NS(=O)(=O)c1cc(C(C)(C)O)co1 the outcome was “inactive”.
Cc1ccc(-c2cc(C(F)(F)F)nn2-c2ccc(S(N)(=O)=O)cc2)cc1 was tested, and the outcome was “inactive”.
In the case of OCC(CO)n1cnc(-c2ccc(F)cc2)c1-c1ccnc(Oc2ccccc2)n1, the outcome is reported as “inactive”.
In the case of C=CCCCCCCCCCCCC, the outcome is reported as “inactive”.
With O=C(O)c1cccnc1 the outcome was “inactive”.
Cc1occc(=O)c1O was tested, and the outcome was “inactive”.
For CC(=O)O, the outcome was “inactive”.
For CCCCC(CC)COC(=O)CCCCCCCC(=O)OCC(CC)CCCC (stereo not given), the outcome was “inactive”.
For COc1ccc(OC(F)(F)F)cc1CN[C@H]1CCCN[C@H]1c1ccccc1, the outcome was “inactive”.
In the case of CSc1ccc(Oc2ccc(S(N)(=O)=O)cc2CN(C)C)cc1C, the outcome is reported as “inactive”.
For O=NO, the outcome was “inactive”.
C=CCc1ccc(OC)c(OC)c1 was tested, and the outcome was “inactive”.

Each compound was assayed on Matrix Metallopeptidase 9 (MMP9), MMP9 (gene 4318) (assay: BSK_KF3CT_MMP9: BioMAP Diversity Plus: KF3CT Assay for Matrix Metallopeptidase 9 (MMP9) Biomarker Activity (AID 2283074;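 on AC50: MMP9 protein level quantified by ELISA in the co-culture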)). Details: primary human keratinocytes with fibroblasts; actives raise or lower the signal.
How it was run: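 Human keratinocyte/foreskin fibroblast co-culture; compound added; 24 h; MMP-9 by ELISA; bidirectional fit vs DMSO baseline.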
c1ccc2occc2c1 was tested, and the outcome was “inactive”.
With C#CC(O)C(CC)CCCC (stereo not given) the outcome was “inactive”.
With NC=O the outcome was “inactive”.
In the case of COC(=O)CCC(=O)OC, the outcome is reported as “inactive”.
In the case of CCC(C)N(C)C(=O)c1cc2ccccc2c(-c2ccccc2Cl)n1 (stereo not given), the outcome is reported as “inactive”.
In the case of CCN(CC)CCOc1ccc(C(=C(Cl)c2ccccc2)c2ccccc2)cc1, the AC50 is reported as 11.7 µM (active).
O=Cc1ccccc1C=O was tested, and the outcome was “inactive”.
For CCCC[C@H]1CN(CC2CCOCC2)C(=O)OC12CCN(C1(C)CCN(C(=O)c3c(C)ncnc3C)CC1)CC2, the outcome was “inactive”.
In the case of CCCCCCC(CCCCCCCCCCC(=O)OCC(COC(C)=O)OC(C)=O)OC(C)=O (stereo not given), the outcome is reported as “inactive”.
For O=C1c2c(O)cccc2Cc2cccc(O)c21, the AC50 was 10.2 µM (active).
For CC(C)(O)c1ccc(CNC(=O)c2cccnc2Oc2ccc(F)cc2)cc1, the outcome was “inactive”.
With Cn1cnc2c1c(=O)[nH]c(=O)n2C the outcome was “inactive”.
Oc1ccccc1O was tested, and the AC50 was 8.72 µM (active).
For CCCCCCCCCC[N+](C)(C)[O-], the outcome was “inactive”.
O=C(N[C@@H](c1ccccc1)[C@@H]1CCCCN1)c1cccc(C(F)(F)F)c1Cl was tested, and the AC50 was 30.8 µM (active).
With O=C1OC(c2ccc(O)cc2)(c2ccc(O)cc2)c2ccccc21 the AC50 was 29.5 µM (active).
In the case of CC1=C(C)S(=O)(=O)CCS1(=O)=O, the outcome is reported as “inactive”.
With O=C(Oc1ccccc1)c1cccc(C(=O)Oc2ccccc2)c1 the outcome was “inactive”.
In the case of CC(C)c1cccc(C(C)C)c1NC(=O)NS(=O)(=O)c1cc(C(C)(C)O)co1, the outcome is reported as “inactive”.
With Cc1ccc(-c2cc(C(F)(F)F)nn2-c2ccc(S(N)(=O)=O)cc2)cc1 the outcome was “inactive”.
OCC(CO)n1cnc(-c2ccc(F)cc2)c1-c1ccnc(Oc2ccccc2)n1 was tested, and the outcome was “inactive”.
In the case of C=CCCCCCCCCCCCC, the outcome is reported as “inactive”.
In the case of O=C(O)c1cccnc1, the outcome is reported as “inactive”.
With Cc1occc(=O)c1O the outcome was “inactive”.
In the case of CC(=O)O, the outcome is reported as “inactive”.
CCCCC(CC)COC(=O)CCCCCCCC(=O)OCC(CC)CCCC (stereo not given) was tested, and the outcome was “inactive”.
With COc1ccc(OC(F)(F)F)cc1CN[C@H]1CCCN[C@H]1c1ccccc1 the outcome was “inactive”.
In the case of CSc1ccc(Oc2ccc(S(N)(=O)=O)cc2CN(C)C)cc1C, the outcome is reported as “inactive”.
O=NO was tested, and the outcome was “inactive”.
C=CCc1ccc(OC)c(OC)c1 was tested, and the outcome was “inactive”.
